Assay outcomes: PubChem BioAssay, several laboratories
Compounds with a hit are over-represented: about 1.6% of the library has one in this group of screens.
3CLpro inhibitor: SARS-CoV 3CLpro protease inhibition; P0C6X7; recombinant SARS-CoV 3CLpro, quenched FRET peptide cleavage; inhibition, % at 6 µM; 290,000 tested, 0.14% active; AID 1706; in the data active = inhibition above about 12%
PfHsp40 rescue: restores yeast growth despite PfHsp40 toxicity; S. cerevisiae expressing PfHsp40, growth rescue, ATP luminescence; growth rescue, % at 12.5 µM; 340,000 tested, 0.68% active; AID 504582; in the data active = growth rescue above about 28%, passing the limit was not always enough; inconclusive = no clear call, values can overlap the other calls;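 also: yeast W303a lacking pdr1 and pdr3 grown in galactose medium; growth measured after three days at 30 °C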
PriA SSB inh: blocks PriA binding to SSB C-terminal tail; inhibition, % at 33 µM; AID 1272365; 430,000 tested, 0.6% active; AlphaScreen SSBct-PriA binding, biotinylated peptide; in the data active = inhibition mostly above about 37%, no sharp cut-off; inactive = mostly below about 20%;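 also: plate controls were negative control peptide for no effect and reference peptide for full effect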
Vc quorum ag: inducers of Vibrio cholerae quorum light production without autoinducers. V. cholerae BH1578 lux reporter, luminescence, 6 h. activation, % at 18.7 µM. 350,000 tested, 0.16% active. AID 588436; in the data active = activation mostly above about 9.7%, no sharp cut-off; inconclusive = no clear call, values can overlap the other calls; inactive = mostly below about 3.7%
PrP UTR inh: inhibition of PrP 5' UTR reporter expression; cell-based PrP 5' UTR mRNA reporter, plate reader; inhibition, % (concentration not given with the values); 340,000 tested, 0.35% active; AID 488862; in the data active = inhibition above about 52%; also: 0 = median of the neutral control wells
PrPC surface inh: inhibitors of human cell surface prion protein PrPC; P04156; TR-FRET read-out; inhibition, % at 13.8 µM; 370,000 tested, 0.43% active; AID 720596; in the data active = inhibition above about 24%; also: 0% = median of the test wells and 100% = reference compound wells
PrPC TRFRET cf: confirmation of inhibitors of cell surface human prion protein | shares compounds with PrPC surface inh | cell surface PrPC level, TR-FRET | inhibition, % at 13.8 µM | 1,500 tested, 65% active; in the data active = inhibition above about 25%
LD9 cytotox: LD9 cell cytotoxicity, PrPc inhibitor counter-screen; shares compounds with PrPC surface inh; LD9 cells cytotoxicity, luminescence viability; inhibition, % at 13.8 µM; 1,500 tested, 29% active; in the data active = inhibition above about 9.5%
* hit, by the source's call; i = inactive; ? = inconclusive; / = not tested or not shown.

SMILES	3CLpro inhibitor	PfHsp40 rescue	PriA SSB inh	Vc quorum ag	PrP UTR inh	PrPC surface inh	PrPC TRFRET cf	LD9 cytotox
O=C(O)CCSc1ccc2ccccc2n1	0	-1	-11	0	-1	82*	89*	-3
O=C(Nc1nc(-c2ccc3c(c2)OCCO3)cs1)C1CCCN1S(=O)(=O)c1cccs1 (stereo unspecified)	/	/	-3	/	/	/	/	/
CC(C)C(=O)NNC(=O)c1ccccn1	1	-2	-13	-3	-3	-3	/	/
C=CCN1C(=O)c2ccc(C(=O)N(C)CC(=O)Nc3ccccc3Cl)cc2C1=O	/	-1	2	-1	3	5	/	/
O=C(Nc1nc(-c2ccccn2)cs1)c1ccccc1-n1cnnn1	3	-1	81*	i	26	28*	27*	20*
CC(=O)Nc1ccc(S(=O)(=O)Nc2ccc(Nc3ccc(-n4ccc(C)n4)nn3)cc2)cc1	/	/	-8	/	/	/	/	/
NC(=O)C1CCN(C(=O)c2ccc3nc(-c4ccccc4)c(-c4ccccc4)nc3c2)CC1	1	0	-5	1	-7	47*	53*	-2
O=C(COc1ccc2ccccc2c1Br)Nc1ccncc1	-7	0	2	3	-22	60*	69*	8
CC(NC(=S)NC1CCCCC1)c1ccccc1 (stereo unspecified)	-5	-1	-10	-1	6	2	/	/
CC(O)CC(=O)OC[C@]12CC[C@H]3[C@@](C)(CC[C@H]4C(C)(C)CCC[C@]34C)[C@@H]1CC(C1=CC(=O)OC1O)O2 (stereo partly specified)	/	/	/	0	/	34*	26*	64*
Nc1ccn([C@@H]2O[C@H](CO)[C@@H](O)[C@@H]2O)c(=O)n1	-4	1	/	i	32	-1	/	/
CC(C)Oc1ccc(C(O)=C2C(=O)C(=O)N(CCN3CCNCC3)C2c2ccc([N+](=O)[O-])cc2)cc1 (stereo unspecified)	/	/	16	/	/	/	/	/
CCOC(=O)CC(=O)CSc1ncnc2c1oc1ccccc12	1	0	-5	/	-17	58*	19	-7
COc1cccc2cc(C(=O)C3=C(O)C(=O)N(CCN(C)C)C3c3ccc(Cl)cc3)oc12 (stereo unspecified)	2	0	-1	i	-36	41*	52*	-3
CCN(CC)Cc1c[nH]c2ccccc12	-2	1	-6	-1	-5	2	/	/
O=C(NCC1(CO)CC1)Nc1ccccc1C(F)(F)F	/	/	-3	/	/	/	/	/
COCCn1c(SCC(=O)Nc2cccc(NC(C)=O)c2)nc2c([nH]c3ccccc32)c1=O	0	0	-8	i	-11	29*	10	1
